# From PubChem BioAssay (EPA / NIEHS)
# Active and inactive are the calls of the source. How the source made its calls: active means hit-call score of the fitted dose curve at least 0.9, where 1 is the maximum; inactive means score below 0.9.
# Assay: ATG_ISRE_CIS: Attagene CIS-FACTORIAL HepG2 Assay for human Interferon Regulatory Factor 1 (IRF1) binding to an Interferon-Stimulated Response Element (ISRE) (AID 2282948)
# Settings: HepG2 ISRE cis-reporter (Attagene), mRNA transcription readout; actives raise or lower the signal
# Experimental: ATG_CIS is a cell-based, multiplexed-readout assay that uses HepG2, a human liver cell line, with measurements taken at 24 hours after chemical dosing in a 24-well plate.ATG_ISRE_CIS is one of 52 assay component(s) measured or calculated from the ATG_CIS assay. It is designed to make measurements of mRNA induction, a form of inducible reporter, as detected with fluorescence intensity signals by Reverse transcription polymerase chain reaction (RT-PCR) and Capillary electrophoresis technology.Data from the assay component ATG_ISRE_CIS was analyzed into 1 assay endpoint. This assay endpoint, ATG_ISRE_CIS, was analyzed with bidirectional fitting relative to DMSO as the negative control and baseline of activity. Using a type of inducible reporter, measures of mRNA for gain or loss-of-signal activity can be used to understand the reporter gene at the transcription factor-level as they relate to the gene IRF1. Furthermore, this assay endpoint can be referred to as a primary readout, because this assay has produced multiple assay endpoints where this one serves a reporter gene function. To generalize the intended target to other relatable targets, this assay endpoint is annotated to the dna binding intended target family, where the subfamily is interferon regulatory factors.
# Human liver HepG2 cells are transiently transfected with multiple reporter transcription units (MRTUs) in 6-well plates using FuGene 6 reagent (Roche; 3 ml FuGene/1 mg DNA). The MRTU constructs are regulated by a cis-regulating element (promoter). […] A major difference between the CIS and TRANS system is that in CIS activities of endogenous TFs are measured, whereas the TRANS assay evaluates changes in activities of exogenous, chimeric NR-Gal4 proteins. […] At the end of 24 hour incubation, total RNA was isolated using TriZol reagent (Invitrogen). The isolated RNA is then reverse-transcribed using oligo(dT) primer and Mo-MLV reverse transcriptase (Invitrogen) with DNAse I (Ambion) treatment for 30 min. The one-tenth of the produced cDNA was amplified by PCR using Taq DNA polymerase (Invitrogen) and two reporter sequence-specific primers. The PCR products were fluorescently labeled by primer extension with 6-arboxyfluorescein (6-FAM) 5'-labeled reporter sequence-specific primer (2 min at 95 C, 20 s at 68 C and 10 min at 72 C) and these products were digested with 5U of HpaI (New England Biolabs) for 2h at 37 C. The fragments were purified using Qiaquick PCR columns (Qiagen), analyzed on an ABI 3130xL genetic analyzer (Applied Biosystems) with peak positions identified by using a set of X-rhodamine (ROX)-labeled MapMarker1000 molecular weight standards (BioVentures). The raw capillary electrophoresis data was processed using Attagraph software (Attagene).
Structure (SMILES),AC50,outcome
CC(C)(c1ccc(OCC2CO2)cc1)c1ccc(OCC2CO2)cc1 (stereo not given),58 µM (active),
CCC[CH2][Sn]([Cl])([Cl])[Cl],,inactive
N#CN=C(N)N,,inactive
CN(CCCC(=O)c1cccnc1)N=O,,inactive
COc1ccc(C=O)cc1,,inactive
CC(C)C1CCC(Cc2ccc(Cl)cc2)C1(O)Cn1cncn1 (stereo not given),,inactive
COP(=S)(OC)Oc1ccc(S(=O)(=O)N(C)C)cc1,,inactive
CC(C)c1ccc(CO)cc1,,inactive
O=C(NCO)NCO,,inactive
O=S(=O)(c1ccc(Cl)cc1)c1ccc(Cl)cc1,,inactive
CCOP(=S)(OCC)SCCS(=O)(=O)CC,,inactive
COc1ccc(C=O)cc1OC,,inactive
CC(Br)C(=O)O (stereo not given),,inactive
COP(=O)(OC)OC,,inactive
O=[N+]([O-])c1ccc(O)c([N+](=O)[O-])c1,,inactive
O=C1C(Cl)=C(Cl)C(=O)c2ccccc21,,inactive
CC12CC1(C)C(=O)N(c1cc(Cl)cc(Cl)c1)C2=O (stereo not given),,inactive
OCc1ccco1,,inactive
O=C(OC1CCCCC1)c1ccccc1C(=O)OC1CCCCC1,,inactive
Cl/C=C/Cl,,inactive

Structure (SMILES),AC50,outcome
O=C(O)C(Cl)(Cl)Cl,,inactive
CCC(C)(C)c1ccc(O)c(C(C)(C)CC)c1,,inactive
OCC(O)CCl (stereo not given),,inactive
C[C@]12CC[C@H](O)CC1=CC[C@@H]1[C@@H]2CC[C@]2(C)C(=O)CC[C@@H]12,,inactive
CN(C)N=O,,inactive
COP(=S)(OC)Oc1ccc(Sc2ccc(OP(=S)(OC)OC)cc2)cc1,,inactive
CNC,,inactive
O=[N+]([O-])c1c(Cl)c(Cl)cc(Cl)c1Cl,,inactive
C[C@@H](Oc1ccc(Cl)cc1Cl)C(=O)O,,inactive
CCOP(=S)(OCC)Oc1nc(Cl)c(Cl)cc1Cl,27.2 µM (active),
NNC(=S)NN,,inactive
COC(=O)Cc1ccccc1,,inactive
O=C(Cl)c1ccc(Cl)cc1,,inactive
C=CC#N,,inactive
Cc1ccccc1C(=O)Nc1cccc(OC(C)C)c1,,inactive
CCCCCCCCSC(=O)Oc1cc(Cl)nnc1-c1ccccc1,164 µM (active),
Cc1ccccc1N,,inactive
ClCC(Cl)CCl,,inactive
CCCCOCCOC(C)=O,,inactive
CC(C)c1cccc(C(C)C)c1O,,inactive
